# The list is not random: actives were taken first. Their share in the collection is about 10%.
# HP1b chromo inh: HTS for Inhibitors of HP1-beta Chromodomain Interactions with Methylated Histone Tails | Potency, µM (titrated, usually from 114 µM), for the others: at the highest dose activity change, negative = inhibition, hits mostly inhibitors | 390,000 compounds, 0.56% hits | Chromobox protein homolog 1 (Homo sapiens), P83916 | AID 540317, 2011 | AlphaScreen HP1-beta / biotin-H3K9me3 peptide binding; note: nearly all actives have a fitted effect of over 70% in size
# Target sequence (P83916 whole entry, looked up): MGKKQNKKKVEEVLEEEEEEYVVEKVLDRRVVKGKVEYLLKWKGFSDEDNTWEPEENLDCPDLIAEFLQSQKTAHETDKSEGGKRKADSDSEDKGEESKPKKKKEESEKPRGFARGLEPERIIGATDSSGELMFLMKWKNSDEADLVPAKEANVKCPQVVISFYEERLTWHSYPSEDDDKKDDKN
#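 Compound inhibition of the preformed complex between 50 nM HP1-beta and 50 nM biotinylated H3K9me3 peptide was read by AlphaScreen. Buffer was PBS pH 7.4 with 0.01% Tween-20. Incubations ran 30 min at room temperature, with 10 ug/mL donor/acceptor beads.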
# JMJD2A Tudor: qHTS Assay for Inhibitors of JMJD2A-Tudor Domain. Lysine-specific demethylase 4A (Homo sapiens), O75164. AlphaScreen JMJD2A-Tudor / H3K4me3 peptide binding. 390,000 compounds, 4.4% hits. Potency, µM (top dose mostly 114 µM), inactives show at the top dose activity change, negative = inhibition, most hits filed as inhibitors; note: % is set by controls: 0 for no effect and ±100 for the full control effect; nearly all actives have a fitted effect of over 50% in size
# GLS inh: qHTS for Inhibitors of Glutaminase (GLS); Glutaminase kidney isoform, mitochondrial (Homo sapiens), O94925; GLS enzymatic activity, qHTS titration; Potency, µM (top dose mostly 45.5 µM), for inactives: at the highest dose activity change, negative = inhibition, most hits filed as inhibitors; 410,000 compounds, 0.21% hits; AID 624170, 2012; note: % is set by controls: 0 for no effect and ±100 for the full control effect
#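 Two-point fluorescence kinetic (t0, 30 min RT) for hKGA; glutamate detected via glutamate oxidase–HRP–Amplex Red. Substrate: 1 mM L-glutamine solution; buffer 45 mM KH2PO4, pH 8.2.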
# G9a inh: qHTS Assay for Inhibitors of Histone Lysine Methyltransferase G9a; AID 504332, 2011; Potency, µM (doses to about 102 µM), without a hit: at the highest dose activity, negative = inhibition, most hits filed as inhibitors; 350,000 compounds, 8.8% hits; G9a H3K9 monomethylation, AlphaScreen, 2 h; note: % is set by controls: 0 for no effect and ±100 for the full control effect; nearly all actives have a fitted effect of over 75% in size
# Target sequence (Q96KQ7 913-1193 limits assumed): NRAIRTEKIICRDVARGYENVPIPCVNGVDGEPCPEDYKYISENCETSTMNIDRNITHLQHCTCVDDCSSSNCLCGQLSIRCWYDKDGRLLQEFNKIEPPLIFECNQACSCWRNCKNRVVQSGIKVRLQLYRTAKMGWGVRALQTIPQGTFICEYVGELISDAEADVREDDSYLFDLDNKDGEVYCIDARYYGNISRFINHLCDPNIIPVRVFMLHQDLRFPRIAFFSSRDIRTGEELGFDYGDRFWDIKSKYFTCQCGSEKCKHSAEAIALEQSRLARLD
#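 Enzyme 20 nM + cpd, 15 min RT; add b-H3K9 pep 500 nM / SAM 20 uM; 2 h RT; anti-H3K9me1 Ab 0.5 ug/mL + SA donor / anti-rabbit acceptor beads 20 ug/mL each, 10 min; AlphaScreen read.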
# BAZ2B block: qHTS Assay for Inhibitors of BAZ2B; Potency, µM (highest dose often 114 µM), for the others: top-dose activity change, negative = inhibition, actives largely listed as inhibitors; 360,000 compounds, 4.4% hits; Bromodomain adjacent to zinc finger domain protein 2B (Homo sapiens), Q9UIF8; AlphaScreen BAZ2B-H3K14Ac peptide displacement; note: % is set by controls: 0 for no effect and ±100 for the full control effect; nearly all actives have a fitted effect of over 60% in size
#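 Compounds, titrated to a top concentration of 110 uM, were incubated 30 min at room temperature with preformed BAZ2B/acetyl-K14 H3 peptide complex (50 nM each). Proximity signal was measured by AlphaScreen after 20 min with beads.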
# Active calls of the source: *; ? = inconclusive; / = no result given; [ ] = remark or other dose. Calls come from the whole dose curve; as a rule, active = well fitted curve in the direction sought with a large enough effect; inconclusive = small, poorly fitted or top-dose-only effect, or another doubt; inactive = no such curve, though single readings can be large; an effect the other way counts as inactive or inconclusive. Potency is the fitted concentration of half-maximal effect.
SMILES,HP1b chromo inh,JMJD2A Tudor,GLS inh,G9a inh,BAZ2B block
COc1ccc(OC)c(NC(=O)Nc2nnc(COCCO)s2)c1,/,/,2%,/,/
Cc1ccc2c(c1)c(C)c(C)n2CC(O)Cn1nc(C)c(Br)c1C (stereo unspecified),-36%,50µM*,-9%,?,45µM*
CN1CCN(c2ncc3nc(-c4ccc(Cl)cc4)c(=O)n(CCC#N)c3n2)CC1,/,/,/,4%[12.7 µM],/
O=C1c2c(O)cc(O)cc2O[C@H](c2ccc(O)c(O)c2)[C@H]1O,19%,-14%,14%,10µM*,?
COc1ccc(Br)cc1CNC(=O)CN1C(=O)CSc2ccc(S(=O)(=O)N3CCOCC3)cc21,36%,-22%,1%,-2%[59 µM],0%
O=[N+]([O-])c1ccc(N2CCCCC2)cc1NCCOc1ccccc1,?,-10%,-7%,?,?
CCc1ccc(/C([O-])=C(/C(=S)NCCN2CCOCC2)[n+]2ccccc2)cc1,-2%,-26%,6%,25µM*,-22%
N=C(N)CCCOc1ccccc1-c1ccccc1,38%,3%,-4%,5%[59 µM],2%
O=C(CN1CCN(c2ccccc2F)CC1)c1ccc(O)cc1O,12%[57 µM],-23%,-10%,-28%,-29%
Nc1[nH]n2c(=O)cc(-c3ccccc3)nc2c1N=Nc1ccccc1,-11%,-32%,8%,?,10%[57.1 µM]
C[N+]1(CC(=O)OC2CCCCCCCCCCC2)CCCC1,10%,?,0%,?,-7%
Cc1cccc(Oc2ccccc2NC(=O)CSCC(=O)Nc2cc(C)on2)c1,9%,-8%,-2%,10µM*,-32%
COc1cccc(C2/C(=C(\O)c3ccc4c(c3)OCCO4)C(=O)C(=O)N2c2nnc(C)s2)c1 (stereo unspecified),3%[57 µM],-17%,1%,-6%[0.501 µM],?
COc1ccccc1N1CCN(CC(=O)c2c(N)n(C)c(=O)n(C)c2=O)CC1,39%,-13%,2%,4%,-20%
CN(C)CCN(C(=O)CN1C(=O)c2ccccc2C1=O)c1nc2cc3c(cc2s1)OCO3,5%,-29%,12%,?,89µM*
COc1cccc(C(C2C(=O)CC(C)(C)CC2=O)C2C(=O)CC(C)(C)CC2=O)c1,61%,-6%,18%,79µM*,-2%
CCCOc1ccc2c(c1)C(=NN=C(N)N)c1cc(OCCC)ccc1-2,?,28µM*,4%,?,40µM*
Cc1ccc(S(=O)(=O)N2C[C@H]3N(C(=O)OC(C)C)N(C(=O)OC(C)C)C[C@H](OC(=O)Nc4c(C)noc4C)[C@@]3(O)C2)cc1,/,/,4%,/,/
Cc1nc(NC(=O)C2CCCC2)sc1Cc1ccc2c(c1)OCO2,13%,?,1%,?,50µM*
CC1(C)CC(=O)C/C(=N/Nc2nc3ccccc3s2)C1,14%,?,17%,50µM*,?
N#Cc1nc(Cc2cccc3ccccc23)oc1N1CCC(C(N)=O)CC1,-4%,-35%,15%,-14%[59 µM],-39%
Cc1c(N)cc(N)cc1C(=O)O,1%,-12%,-17%,79µM*,-35%
CCC(C)NC(=O)C1CCC(CNS(=O)(=O)c2ccc(Cl)cc2)CC1 (stereo unspecified),36%,-16%,3%,-15%[59 µM],4%
CNC(=O)/C(C#N)=c1\s/c(=C/C(=O)OC)c(=O)n1-c1ccccc1,26%,-14%,-2%,13%[0.501 µM],-3%
CCOCCn1c(SCCCc2ccccc2)nc2c1c(=O)[nH]c(=O)n2C,-21%,?,1%,9%[59 µM],-2%
SMILES,HP1b chromo inh,JMJD2A Tudor,GLS inh,G9a inh,BAZ2B block
COc1ccc(N/C=C2\CCOC2=O)cc1,7%,-24%,2%,9%[59 µM],-1%
CC(C)Cn1c(=S)[nH]c2cc(Cl)ccc21,?,-14%,29%,6.3µM*,-32%
CCc1ccc(NC(=O)C(=O)NCC2CCCN2S(=O)(=O)c2cccs2)cc1 (stereo unspecified),22%,-12%,-3%,-3%,-3%
CCC1(c2ccccc2)NC(=O)N(CC(=O)Nc2ccc(S(=O)(=O)NC3=NCCCCC3)cc2)C1=O (stereo unspecified),1%,-12%,7%,50µM*,11%
CCCc1cc(=O)n2c(C(=O)Nc3ccc(OCC)cc3)c(C(=O)Nc3ccc(C)cc3)sc2n1,3%,-5%,4%,?,-1%
Nc1c(C(=O)N2CCCCC2)sc(=S)n1-c1ccccc1,14µM*,50µM*,-8%,?,?
COCCNC(=S)N/N=C1\CC(C)CC(C)(C)C1 (stereo unspecified),1%,-25%,-2%,50µM*,?
O=C(N/N=C/c1ccc[nH]1)c1cc2ccccc2cc1O,-2%,?,13%,79µM*,40µM*
COc1ccccc1/C=C/C=N/n1c(C)nnc1C,15%,-11%,-7%,?,-14%
COc1cc(Cl)ccc1NC(=O)COc1ccccc1C(=O)N1CCN(c2ccc(O)cc2)CC1,?,?,29%,10µM*,-6%
Cc1ccc(C)c(N2CCN(CCCNC(=O)CCC(=O)N3CCOc4ccc(Cl)cc43)CC2)c1,/,/,/,-7%,?
Cn1c(-[n+]2c(-c3ccccc3)cc(-c3ccccc3)cc2-c2ccccc2)nc2cc([N+](=O)[O-])ccc21,17%,-10%,-1%,1.8µM*,40µM*
O=C(NNC(=O)C1CCC1)c1ccc(F)cc1,/,/,0%,/,/
COc1ccc(C(=O)NC(=S)Nc2ccc(CN3CCCCC3)cc2)cc1Cl,-34%,?,-20%,13µM*,?
COc1ccc2[nH]c(=O)c(-c3nnn(-c4ccc(Cl)nc4)n3)cc2c1,4%,50µM*,-4%,/,/
COc1ccc(C2/C=C\CN(Cc3ccc(N(C)C)cc3)CC(=O)N2Cc2ccc(F)cc2)cc1 (stereo unspecified),?,25µM*,14%,?,32µM*
CCOC(=O)c1c(/N=C/N(C)C)sc2c1CCC2,-13%,-34%,24%,-18%[59 µM],?
O=C(CN1CCSC1=O)Nc1ccc(N2CCOCC2)cc1,-10%,-19%,27%,?,6%
Cn1cnnc1Sc1ccc(C(=O)OCC(=O)Nc2ccccc2)cc1[N+](=O)[O-],-7%,-34%,2%,-4%[59 µM],-35%

# Compound activity: PubChem BioAssay, National Center for Advancing Translational Sciences (NCATS)
